Assay results published in PubChem BioAssay.
For some assays here: Potency and affinity values are given separately. Active and inactive are the calls of the source. Unless noted, no rule for the calls is given here.

Key:
[1] = antimalarial activity against Dd2 strain (AID 2302;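 active = growth inhibition above 50% at the single 2 µM test dose, taken to imply half-maximal potency below 2 µM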;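 also: 0% = DMSO untreated growth and 100% = chloroquine plus artemisinin killed control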); settings: P. falciparum Dd2 in RBCs, LDH growth readout, 72 h; at 2 µM; hits give high values
[2] = HepG2 cytotoxicity, primary screen, cytotoxicity control for P. falciparum antimalarial project, cell-based, ATP luminescence (AID 2303;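 active = inhibition above 50%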;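 also: 0% = DMSO wells and 100% = digitonin-killed cells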); settings: HepG2 viability, 24-48 h, at 10 µM, hits give high values
[3] = target: L-lactate dehydrogenase (Plasmodium falciparum (isolate CDC / Honduras)) (UniProt Q27743); assay: PfLDH activity inhibition – cell lysate, 3D7 strain, counter-screen for P. falciparum growth inhibition project (AID 2304);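 also: 0% = vehicle and 100% = reference inhibitor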; settings: P. falciparum 3D7 crude extract, LDH APAD/NBT absorbance; at 2 µM; hits give high values
[4] = inhibition of 3D7 malaria parasite growth – strain 3D7 (AID 2306);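 also: 0% = DMSO wells and 100% = chloroquine plus artemisinin control wells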; settings: P. falciparum 3D7 erythrocytic growth, LDH absorbance, 72 h; at 2 µM; hits give high values
[5] = target: Calcium-dependent protein kinase 1 (Plasmodium falciparum (isolate 3D7)) (UniProt P62344); assay: PfCDPK1 kinase inhibitors, biochemical, TCAMS library (AID 1159585; cut-off not given, nearly all actives have IC50 up to about 0.98 µM;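 also: inhibitors leave more ATP so luminescence rises with inhibition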); settings: recombinant PfCDPK1, Kinase-Glo ATP depletion luminescence
[6] = target: Plasmodium falciparum protein kinase 6 (PK6, PF3D7_1337100) (UniProt Q8IDW1); assay: PfPK6 kinase inhibitors, biochemical, TCAMS library (AID 1159586); settings: recombinant PfPK6, Kinase-Glo ATP depletion luminescence
[7] = target: Protein kinase 7 (PK7), Plasmodium falciparum 3D7 (PF3D7_0213400) (UniProt Q7YTF7); assay: inhibition of Plasmodium PK7 catalytic activity – biochemical, TCAMS antimalarial set, Kinase-Glo luminescence (AID 1159587); settings: recombinant PfPK7, Kinase-Glo ATP depletion luminescence
[8] = target: Calcium-dependent protein kinase 4 (Plasmodium falciparum (isolate 3D7)) (UniProt Q8IBS5); assay: PfCDPK4 kinase inhibitors, biochemical, TCAMS library (AID 1159588; cut-off not given, nearly all actives have IC50 up to about 0.91 µM); settings: recombinant PfCDPK4, Kinase-Glo ATP depletion luminescence
Chain of Calcium-dependent protein kinase 4 (Plasmodium falciparum (isolate 3D7)) (Q8IBS5 whole entry, looked up): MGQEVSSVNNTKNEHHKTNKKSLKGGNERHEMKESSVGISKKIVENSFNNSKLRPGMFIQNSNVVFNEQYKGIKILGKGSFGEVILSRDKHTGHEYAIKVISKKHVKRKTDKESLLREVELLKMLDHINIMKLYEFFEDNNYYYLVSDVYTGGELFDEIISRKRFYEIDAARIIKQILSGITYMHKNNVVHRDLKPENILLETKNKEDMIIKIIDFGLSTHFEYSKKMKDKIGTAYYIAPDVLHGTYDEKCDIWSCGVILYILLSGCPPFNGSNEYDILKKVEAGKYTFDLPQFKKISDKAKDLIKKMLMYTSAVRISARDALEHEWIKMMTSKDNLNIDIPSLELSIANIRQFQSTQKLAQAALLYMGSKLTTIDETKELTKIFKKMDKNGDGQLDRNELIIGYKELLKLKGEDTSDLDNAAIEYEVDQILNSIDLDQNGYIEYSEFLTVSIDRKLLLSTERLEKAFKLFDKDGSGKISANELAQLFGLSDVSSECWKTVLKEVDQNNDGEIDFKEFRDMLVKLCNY

Chain of L-lactate dehydrogenase (Plasmodium falciparum (isolate CDC / Honduras)) (Q27743 whole entry, looked up): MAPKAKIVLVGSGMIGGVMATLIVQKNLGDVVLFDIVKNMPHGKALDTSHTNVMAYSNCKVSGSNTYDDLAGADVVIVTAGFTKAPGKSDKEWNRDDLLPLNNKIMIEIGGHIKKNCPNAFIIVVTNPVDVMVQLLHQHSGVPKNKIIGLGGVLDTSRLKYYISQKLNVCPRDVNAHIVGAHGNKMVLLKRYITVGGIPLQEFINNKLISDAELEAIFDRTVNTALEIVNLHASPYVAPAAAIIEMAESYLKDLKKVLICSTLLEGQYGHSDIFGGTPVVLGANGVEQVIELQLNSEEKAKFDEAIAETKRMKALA
Chain of Plasmodium falciparum protein kinase 6 (PK6, PF3D7_1337100) (Q8IDW1 1-305): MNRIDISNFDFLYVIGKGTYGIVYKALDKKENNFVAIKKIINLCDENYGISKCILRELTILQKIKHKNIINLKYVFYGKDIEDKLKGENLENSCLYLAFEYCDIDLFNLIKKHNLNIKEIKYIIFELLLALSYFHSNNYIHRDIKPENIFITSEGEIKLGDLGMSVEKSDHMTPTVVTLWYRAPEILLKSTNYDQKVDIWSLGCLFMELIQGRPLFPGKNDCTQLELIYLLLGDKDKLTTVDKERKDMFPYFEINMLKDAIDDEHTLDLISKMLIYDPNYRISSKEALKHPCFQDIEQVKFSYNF
Chain of Calcium-dependent protein kinase 1 (Plasmodium falciparum (isolate 3D7)) (P62344 whole entry, looked up): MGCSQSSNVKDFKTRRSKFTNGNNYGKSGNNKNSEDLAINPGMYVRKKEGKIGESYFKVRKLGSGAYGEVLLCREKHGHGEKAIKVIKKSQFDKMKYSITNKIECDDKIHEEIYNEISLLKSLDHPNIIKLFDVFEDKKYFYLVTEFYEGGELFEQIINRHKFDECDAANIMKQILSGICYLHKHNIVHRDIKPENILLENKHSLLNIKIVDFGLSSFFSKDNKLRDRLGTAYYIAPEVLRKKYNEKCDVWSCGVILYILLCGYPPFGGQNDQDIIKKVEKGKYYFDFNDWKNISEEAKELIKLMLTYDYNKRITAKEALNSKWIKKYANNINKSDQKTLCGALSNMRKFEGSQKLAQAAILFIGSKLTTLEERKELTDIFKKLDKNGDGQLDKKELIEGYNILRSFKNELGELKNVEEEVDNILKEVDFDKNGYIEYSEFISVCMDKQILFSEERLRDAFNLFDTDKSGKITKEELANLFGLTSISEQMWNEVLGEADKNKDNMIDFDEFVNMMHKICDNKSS
Chain of Protein kinase 7 (PK7), Plasmodium falciparum 3D7 (PF3D7_0213400) (Q7YTF7 1-343): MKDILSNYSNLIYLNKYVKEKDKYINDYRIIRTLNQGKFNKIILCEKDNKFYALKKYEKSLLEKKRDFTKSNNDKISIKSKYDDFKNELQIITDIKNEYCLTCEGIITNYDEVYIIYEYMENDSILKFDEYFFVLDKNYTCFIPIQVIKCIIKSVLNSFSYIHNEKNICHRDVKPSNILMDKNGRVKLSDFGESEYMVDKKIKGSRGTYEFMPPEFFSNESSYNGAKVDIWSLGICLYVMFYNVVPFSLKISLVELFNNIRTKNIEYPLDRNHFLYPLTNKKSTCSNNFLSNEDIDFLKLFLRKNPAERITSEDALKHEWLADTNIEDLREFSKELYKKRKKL

CC(=O)Nc1ccc(C(=O)Nc2ccc(-c3cccc(-c4nc5c(C)cccc5[nH]4)c3)cc2)cn1
active: growth inhibition [1] 74% | growth inhibition [4] 99%
inactive: inhibition [2] 36% | inhibition [3] -7% | outcome [5] | outcome [6] | outcome [7] | outcome [8]

CC1CC(NCCCNc2cc(=O)c3ccccc3[nH]2)c2cc(Cl)c(Cl)c(Cl)c21 (stereo not given)
active: growth inhibition [1] 69% | growth inhibition [4] 100%
inactive: inhibition [2] 0% | inhibition [3] 3% | outcome [5] | outcome [6] | outcome [7] | outcome [8]

O=C(NC1CCN(CC2(c3ccccc3)CCCC2)CC1)c1[nH]ncc1Cl
inactive: inhibition [2] -3% | inhibition [3] 5% | outcome [5] | outcome [6] | outcome [7] | outcome [8]
active: growth inhibition [1] 87% | growth inhibition [4] 83%

CCN(CC)CCN(Cc1ccc(-c2ccc(C(F)(F)F)cc2)cc1)C(=O)Cn1c(CCc2cccc(F)c2F)cc(=O)cc1-c1ccccc1
inactive: inhibition [2] 33% | inhibition [3] -2% | outcome [5] | outcome [6] | outcome [7] | outcome [8]
active: growth inhibition [1] 64% | growth inhibition [4] 94%

O=C(Nc1cccc(-c2ccc(CN3CCNCC3)cc2)c1)c1cccc(Cl)c1
inactive: growth inhibition [1] 4% | inhibition [2] 30% | inhibition [3] -4% | outcome [5] | outcome [6] | outcome [7] | outcome [8]
active: growth inhibition [4] 92%

CCCNC(=O)Nc1ccc(N(C)c2ccnc(NC3CC3)n2)cc1
inactive: inhibition [2] 28% | inhibition [3] -2% | outcome [5] | outcome [6] | outcome [7] | outcome [8]
active: growth inhibition [1] 88% | growth inhibition [4] 100%

O=C(NC1CCN(CCC[C@]2(c3ccc(Cl)c(Cl)c3)CCCN(C(=O)c3ccccc3)C2)CC1)c1ccc(F)cc1
active: growth inhibition [1] 68% | inhibition [2] 52% | growth inhibition [4] 90%
inactive: inhibition [3] -1% | outcome [5] | outcome [6] | outcome [7] | outcome [8]

CN(C(=O)/C=C/c1cc(C(F)(F)F)ccc1F)C1CCN(CCCCCNC(=O)/C=C/c2ccc(Cl)c(Cl)c2)C1 (stereo not given)
active: growth inhibition [4] 93%
inactive: growth inhibition [1] 1% | inhibition [2] 16% | inhibition [3] -3% | outcome [5] | outcome [6] | outcome [7] | outcome [8]

CC(Cc1ccc(OCc2ccccc2)cc1)Nc1nc2ccccc2c(=O)[nH]1 (stereo not given)
inactive: inhibition [2] 2% | inhibition [3] -1% | outcome [5] | outcome [6] | outcome [7] | outcome [8]
active: growth inhibition [1] 96% | growth inhibition [4] 98%

CCN(CC)CCNc1ccnc2[nH]c3ccc(C)cc3c12
active: growth inhibition [1] 81% | growth inhibition [4] 102%
inactive: inhibition [2] 9% | inhibition [3] -3% | outcome [5] | outcome [6] | outcome [7] | outcome [8]

COc1cc(NCCCNC(=O)c2ccc(Cl)c(Cl)c2)nc2ccccc12
inactive: inhibition [2] 48% | inhibition [3] 5% | outcome [5] | outcome [6] | outcome [7] | outcome [8]
active: growth inhibition [1] 101% | growth inhibition [4] 99%

C(=NNc1cc(-c2ccccc2)nc2ccccc12)c1cccnc1
active: growth inhibition [4] 87%
inactive: growth inhibition [1] 13% | inhibition [2] 23% | inhibition [3] -1% | outcome [5] | outcome [6] | outcome [7] | outcome [8]

Cc1cccc(CNc2ncc(C)c(NCCC(=O)Nc3ccccc3)n2)c1
active: growth inhibition [4] 81%
inactive: growth inhibition [1] 10% | inhibition [2] 18% | inhibition [3] 5% | outcome [5] | outcome [6] | outcome [7] | outcome [8]

CCSc1ccccc1COc1c(C)nc(N)nc1N
inactive: growth inhibition [1] 4% | inhibition [3] 3% | outcome [5] | outcome [6] | outcome [7] | outcome [8]
active: inhibition [2] 54% | growth inhibition [4] 93%

CCCOc1ccc(OCCCON2C(N)=NC(N)=NC2(C)C)cc1
active: growth inhibition [1] 94% | inhibition [2] 59% | growth inhibition [4] 96%
inactive: inhibition [3] 5% | outcome [5] | outcome [6] | outcome [7] | outcome [8]

Cc1noc(C)c1-c1cccc(CNCc2cccc(-c3cccc(-c4nc5ccccc5[nH]4)c3)c2)c1
active: growth inhibition [1] 54% | growth inhibition [4] 102%
inactive: inhibition [2] 22% | inhibition [3] 2% | outcome [5] | outcome [6] | outcome [7] | outcome [8]

CNC(=O)Cc1ccc(C(=O)Nc2cccc(-c3cccc(-c4nc5c(C)cccc5[nH]4)c3)c2)cc1
inactive: inhibition [2] 15% | inhibition [3] 0% | outcome [5] | outcome [6] | outcome [7] | outcome [8]
active: growth inhibition [1] 53% | growth inhibition [4] 96%

Cc1ccc(-n2cc(CNCCCn3ccnc3)c(-c3cccc(C)c3)n2)cc1
active: growth inhibition [4] 99%
inactive: growth inhibition [1] 36% | inhibition [2] 9% | inhibition [3] -2% | outcome [5] | outcome [6] | outcome [7] | outcome [8]

COc1ccc(Br)cc1/C=C/C(=O)Nc1ccc(C2CCCN(C)C2)cc1 (stereo not given)
inactive: growth inhibition [1] 35% | inhibition [2] 18% | inhibition [3] -2% | outcome [5] | outcome [6] | outcome [7] | outcome [8]
active: growth inhibition [4] 100%

Cc1cccc2[nH]c(-c3ccc(-c4cccc(CNCC5CCCO5)c4)cc3)nc12 (stereo not given)
inactive: inhibition [2] 18% | inhibition [3] -5% | outcome [5] | outcome [6] | outcome [7] | outcome [8]
active: growth inhibition [1] 50% | growth inhibition [4] 101%

Cc1cccc2[nH]c(-c3cccc(-c4ccc(NC(=O)CS(C)(=O)=O)cc4)c3)nc12
inactive: growth inhibition [1] 8% | inhibition [2] 3% | inhibition [3] -8% | outcome [5] | outcome [6] | outcome [7] | outcome [8]
active: growth inhibition [4] 85%

COc1ccc2ncc(F)c(CCN3CC[C@@H](CNCc4cc5c(cn4)OCS5)C3)c2n1
inactive: growth inhibition [1] 29% | inhibition [2] 3% | inhibition [3] 0% | outcome [5] | outcome [6] | outcome [7] | outcome [8]
active: growth inhibition [4] 98%

Cc1ccc(NC(=S)NC2CCN(CCCCCNC(=O)/C=C/c3ccc(Cl)c(Cl)c3)CC2)cc1Cl
inactive: inhibition [2] 45% | inhibition [3] 7% | outcome [5] | outcome [6] | outcome [7] | outcome [8]
active: growth inhibition [1] 56% | growth inhibition [4] 100%

CCOC(=O)c1ccc(NC(=O)N[C@@H](Cc2ccc(O)cc2)C(=O)NC2CCN(Cc3ccc4c(c3)OCO4)CC2)cc1
inactive: growth inhibition [1] 24% | inhibition [2] -1% | inhibition [3] 3% | outcome [5] | outcome [6] | outcome [7] | outcome [8]
active: growth inhibition [4] 86%

Cc1ccc(S(=O)(=O)NC2CCN(CCNC(=O)Nc3cc(C)nc4ccccc34)C2)cc1 (stereo not given)
inactive: growth inhibition [1] 42% | inhibition [2] -2% | inhibition [3] -3% | outcome [5] | outcome [6] | outcome [7] | outcome [8]
active: growth inhibition [4] 97%

Cc1ccc(CNC(=O)[C@H](Cc2ccccc2)Nc2cc(C)nc(Nc3ccccc3)n2)cc1
active: growth inhibition [1] 91% | growth inhibition [4] 101%
inactive: inhibition [2] 16% | inhibition [3] 1% | outcome [5] | outcome [6] | outcome [7] | outcome [8]

Nc1c(Cl)cc(C(O)CNCCCCCCOCCC=C2CCOCC2)cc1Cl (stereo not given)
inactive: growth inhibition [1] 9% | inhibition [2] 7% | inhibition [3] 0% | outcome [5] | outcome [6] | outcome [7] | outcome [8]
active: growth inhibition [4] 100%

CCc1cn(C)c2c(N3CCCC3=O)cc(C(=O)N[C@@H](Cc3ccccc3)[C@H](O)CNC3CCCCC3)cc12
active: growth inhibition [1] 98% | growth inhibition [4] 97%
inactive: inhibition [2] 8% | inhibition [3] -1% | outcome [5] | outcome [6] | outcome [7] | outcome [8]

Brc1ccc(Nc2ccnc3cc(-c4nccs4)ccc23)cc1Oc1ccnc2cc(-c3nccs3)ccc12
active: growth inhibition [1] 83% | growth inhibition [4] 91%
inactive: inhibition [2] 15% | inhibition [3] -4% | outcome [5] | outcome [6] | outcome [7] | outcome [8]

CCOC(=O)NC1=NC(C)(C)N(OCc2ccc(Cl)c(Cl)c2)C(NC(=O)OCC)=N1
inactive: growth inhibition [1] 4% | inhibition [3] 2% | outcome [5] | outcome [6] | outcome [7] | outcome [8]
active: inhibition [2] 65% | growth inhibition [4] 98%

O=C(/C=C/c1ccc(Cl)c(Cl)c1)NCCCCCN1CCC(NC(=S)Nc2cccc(Cl)c2)CC1
inactive: growth inhibition [1] 43% | inhibition [2] 24% | inhibition [3] 4% | outcome [5] | outcome [6] | outcome [7] | outcome [8]
active: growth inhibition [4] 99%

N#Cc1ccc(Cn2ccc3c4c(N)nc(N)nc4ccc32)cc1
active: growth inhibition [1] 95% | inhibition [2] 64% | growth inhibition [4] 92%
inactive: inhibition [3] 0% | outcome [5] | outcome [6] | outcome [7] | outcome [8]

CN1CCN(c2ccnc3ccc(NC(=O)Nc4cccc5c(-c6ccncc6)cccc45)cc23)CC1
active: growth inhibition [1] 100% | growth inhibition [4] 100%
inactive: inhibition [2] 7% | inhibition [3] 1% | outcome [5] | outcome [6] | outcome [7] | outcome [8]

CO/C(=C\C=C\c1cc2cc(Cl)c(Cl)cc2[nH]1)C(=O)NCCCN1CCN(c2cccc(CCCO)c2)CC1
active: inhibition [2] 66% | growth inhibition [4] 90%
inactive: growth inhibition [1] 36% | inhibition [3] 3% | outcome [5] | outcome [6] | outcome [7] | outcome [8]

CC(C)OC(=O)c1ccc(NC(=O)N[C@@H](Cc2ccc(O)cc2)C(=O)NC2C[C@H]3CC[C@@H](C2)N3Cc2ccccc2)cc1 (stereo not given in full)
active: growth inhibition [4] 92%
inactive: growth inhibition [1] 19% | inhibition [2] 0% | inhibition [3] -5% | outcome [5] | outcome [6] | outcome [7] | outcome [8]

CCOC(=O)c1ccc(-c2cnc(N)c(-c3nc4c(C)cccc4[nH]3)c2)cc1
inactive: inhibition [2] 43% | inhibition [3] -4% | outcome [5] | outcome [6] | outcome [7] | outcome [8]
active: growth inhibition [1] 79% | growth inhibition [4] 102%

COC(=O)C(NC(=O)NC1CCN(c2ccnc(Nc3ccc(F)cc3)n2)C1)c1ccccc1 (stereo not given)
active: growth inhibition [4] 87%
inactive: growth inhibition [1] 8% | inhibition [2] 11% | inhibition [3] -2% | outcome [5] | outcome [6] | outcome [7] | outcome [8]

Nc1nc(N)c2c(ccc3c2ccn3Cc2ccccn2)n1
active: growth inhibition [1] 94% | inhibition [2] 66% | growth inhibition [4] 90%
inactive: inhibition [3] -1% | outcome [5] | outcome [6] | outcome [7] | outcome [8]

N#Cc1ccc(N[C@@H](CC2CCCCC2)C(=O)N[C@@H]2CCCc3ccccc32)c2ccccc12
inactive: inhibition [2] 12% | inhibition [3] -5% | outcome [5] | outcome [6] | outcome [7] | outcome [8]
active: growth inhibition [1] 99% | growth inhibition [4] 99%

O=C(NCc1cccc(C(F)(F)F)c1)[C@@H]1CCCN1C(=O)c1ccc(O)c(-c2ccc(Cl)c(Cl)c2)c1
inactive: inhibition [2] -3% | inhibition [3] 2% | outcome [5] | outcome [6] | outcome [7] | outcome [8]
active: growth inhibition [1] 97% | growth inhibition [4] 99%
